In the library only some 2.8% were active in any assay of this set; here they are far more common.
GLP-1R inv ag: qHTS of GLP-1 Receptor Inverse Agonists (Inhibition Mode); Glucagon-like peptide 1 receptor (Homo sapiens), P43220; HEK293 GLP-1R CRE-luciferase, luminescence, 24 h; GLP-1R form is constitutively active; Potency, µM (series often up to 38.3 µM), for inactives: at the highest dose activity change, negative = inhibition, hits mostly inhibitors; actives 1.6% (n = 410,000); note: potency is the fitted concentration of half-maximal effect; % is set by controls: 0 for no effect and ±100 for the full control effect; nearly all actives have a fitted effect of over 55% in size
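Constitutively active GLP-1R drives a cAMP-responsive luciferase in stably transfected HEK293 cells; test compounds are added after overnight (12 h) attachment and left 24 hr, and signal loss in luminescence marks inhibition.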
GLS inh: qHTS for Inhibitors of Glutaminase (GLS); Potency, µM (top dose mostly 45.5 µM), for the others: at the highest dose activity change, negative = inhibition, usual class: inhibitors; AID 624170, 2012; GLS enzymatic activity, qHTS titration; actives 0.21% (n = 410,000); note: potency is the fitted concentration of half-maximal effect; % is set by controls: 0 for no effect and ±100 for the full control effect
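Two-point fluorescence kinetic (t0, 30 min RT) for hKGA; glutamate detected via glutamate oxidase–HRP–Amplex Red. Substrate: 1 mM L-glutamine solution; buffer 45 mM KH2PO4, pH 8.2.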
KCNH2 3.1 inh: qHTS for Inhibitors of KCHN2 3.1: Mutant qHTS | Potassium voltage-gated channel subfamily H member 2, brain isoform KCNH2 3.1 (human) | U2OS KCNH2 3.1, thallium flux FluxOr; hits give low values | activity change, % (tested at about 1.8 µM) | actives 0.95% (n = 340,000);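 active = maximum activity change below -70%; inconclusive = maximum activity change from -70% to -50%; inactive = maximum activity change above -50%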;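 note: thallium influx rate constant from kinetic fluorescence after stimulation buffer; % is set by controls: 0 for no effect and ±100 for the full control effect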
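Steps: virus added to U2OS suspension (4 h, RT, dark); medium with 10% FBS added, cells plated, 37 C overnight; FluxOr/Red40 loading buffer 45 min RT; stimulation buffer, 2 min kinetic read; rate constant normalized.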
GLP1R cytotox: qHTS of GLP-1 Receptor Inverse Agonists: Cytotox Screen. Potency, µM (highest dose often 38.3 µM), inactives show at the top dose activity change, negative = inhibition, actives largely listed as inhibitors. HEK293 cAMP-luciferase reporter cells, luminescence, 24 h. actives 0.13% (n = 410,000). AID 624418, 2012;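 note: loss of luciferase light is scored as toxicity; potency is the fitted concentration of half-maximal effect; % is set by controls: 0 for no effect and ±100 for the full control effect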
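Seeding density was 200 cells/uL; after overnight-length (12 h) culture, 23 nL compounds went on for 24 h at 37 °C. Readout used a luciferase detection reagent, luminescence taken after 12 min at room temperature.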
GLP1R ag: qHTS of GLP-1 Receptor Agonists. Glucagon-like peptide 1 receptor (Homo sapiens), P43220. HEK293 GLP-1R CRE-luciferase, luminescence, 4-6 h; cells express a hypersensitive GLP-1R form. Potency, µM (doses to about 45.6 µM), for inactives: at the top dose activation, actives largely listed as activators. actives 0.007% (n = 380,000); note: potency is the fitted concentration of half-maximal effect; % of control where 0% means no effect
KCNH2 WT inh: qHTS for Inhibitors of KCHN2 3.1: Wildtype qHTS; AID 720551, 2013; actives 0.37% (n = 340,000); activity change, % at 1.84 µM; U2OS, BacMam KCNH2, thallium flux FluxOr; hits give low values; Voltage-gated inwardly rectifying potassium channel KCNH2 (Homo sapiens), Q12809;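 active = maximum activity change below -70%; inconclusive = maximum activity change between -70% and -50%; inactive = maximum activity change above -50%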; note: % is set by controls: 0 for no effect and ±100 for the full control effect
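U2OS cells were transduced with wild-type KCNH2 virus (2.03 x 10^8 / mL) for 4 h at room temperature, then cultured overnight at 37 C. Thallium flux was read with FluxOr dye. Rate constants were normalized to DMSO controls.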
An asterisk follows results filed as active. Unless noted, calls come from the whole dose curve; as a rule, active = well fitted curve in the direction sought with a large enough effect; inconclusive = small, poorly fitted or top-dose-only effect, or another doubt; inactive = no such curve, though single readings can be large; an effect the other way counts as inactive or inconclusive.

For COc1ccc(CCNc2nc(SCc3ccccc3F)nc3ccccc23)cc1OC the results were GLP-1R inv ag 12.5%, GLS inh 6.1% and GLP1R cytotox 3.9%.
For O=C(CSc1nc2c(c(=O)[nH]1)CCC2)Nc1cc(C(F)(F)F)ccc1Cl the results were GLP-1R inv ag 2.3%, GLS inh 8.4% and GLP1R cytotox 8.8%.
For CC(=O)c1ccc(OCc2cc(C(=O)N(C)CCOc3ccc(C)cc3)no2)cc1 the results were GLP-1R inv ag 10µM*, GLS inh -0.4%, KCNH2 3.1 inh 7.4, GLP1R cytotox -7.4%, GLP1R ag 17.0% and KCNH2 WT inh -4.8.
`CC(C)(C)Sc1ccc2nc3c(n2c1)CCCC3` gave GLP-1R inv ag 10µM*, GLS inh 3.9%, KCNH2 3.1 inh 12.6, GLP1R cytotox inconclusive, GLP1R ag inconclusive and KCNH2 WT inh 10.9.
For COc1ccc(NC(=O)CCc2nnc3ccc(N4CCC(C)CC4)nn23)cc1OC the results were GLP-1R inv ag 8.2%, GLS inh -1.4%, KCNH2 3.1 inh -6.0, GLP1R cytotox -7.0%, GLP1R ag 0.9% and KCNH2 WT inh 1.3.
For Cc1cccc(C(=O)N2CCC(=O)N([C@H](COCc3cccc(C(F)(F)F)c3)Cc3ccccc3)CC2)c1 the results were GLP-1R inv ag 11.2µM*, GLS inh 1.0%, GLP1R cytotox inconclusive and GLP1R ag 0.2%.
Screening CCN(C(=O)CSc1nc(-c2ccc(C(C)C)cc2)no1)c1ccccc1 returned GLP-1R inv ag 11.2µM*, GLS inh -3.7% and GLP1R cytotox 3.4%.
Screening COc1ccc(-c2cc(C(=O)c3c(N)n(C)c(=O)n(C)c3=O)c3ccccc3n2)cc1 returned GLP-1R inv ag -3.3%, GLS inh 2.7%, KCNH2 3.1 inh -0.7, GLP1R cytotox 2.4%, GLP1R ag -1.2% and KCNH2 WT inh 1.3.
O=C(C1CCN(Cc2ccc(Cl)cc2)CC1)N1CCN(C(c2ccccc2)c2ccccc2)CC1 was read as GLP-1R inv ag 3.98µM*, GLS inh 4.0%, KCNH2 3.1 inh -41.3, GLP1R cytotox inconclusive, GLP1R ag -4.5% and KCNH2 WT inh -2.8.
Screening Cc1cc2oc(=O)c(CC(=O)NCCc3ccccc3)c(C)c2c2occ(C(C)(C)C)c12 returned GLP-1R inv ag 10µM*, GLS inh -13.5% and GLP1R cytotox -2.3%.
`CCOC(=O)CCCCCC(=O)Nc1ccc2c(c1)CC(=O)N([C@@H](C)CO)C[C@H](C)[C@@H](CN(C)C(=O)Nc1ccc3c(c1)OCO3)O2` gave GLP-1R inv ag 5.7%, GLS inh 22.3%, KCNH2 3.1 inh -12.5, GLP1R cytotox 0.4%, GLP1R ag -4.2% and KCNH2 WT inh -0.4.
CC(=O)N1CCCc2ccc(NC(=O)c3ccc(OC(C)C)cc3)cc21 was read as GLP-1R inv ag 29.1%, GLS inh 0.5% and GLP1R cytotox 1.0%.
Cc1ccc(NC(=O)/C(=C\c2cccc([N+](=O)[O-])c2)NC(=O)c2cccs2)cc1 was read as GLP-1R inv ag 13.6%, GLS inh 1.7%, KCNH2 3.1 inh -84.4*, GLP1R cytotox 10.8%, GLP1R ag -48.0% and KCNH2 WT inh 4.3.
Screening CCOC(=O)c1nnn(CC(=O)N2N=C(c3ccc(Cl)cc3)CC2c2ccccc2)c1C(=O)OCC (centres undefined) returned GLP-1R inv ag -7.9%, GLS inh -5.9%, KCNH2 3.1 inh -70.7*, GLP1R cytotox -3.7%, GLP1R ag -0.3% and KCNH2 WT inh -12.3.
Screening CCOC(=O)C1(CCOc2ccccc2)CCN(Cc2cccc(-n3cccn3)c2)CC1 returned GLP-1R inv ag 5.01µM*, GLS inh 5.0%, KCNH2 3.1 inh -98.4*, GLP1R cytotox -11.5% and GLP1R ag -4.5%.
`Cc1ccc(NC(=O)/C(=C/c2cccc([N+](=O)[O-])c2)NC(=O)C2CCCCC2)cc1` gave GLP-1R inv ag -0.8%, GLS inh -1.1%, KCNH2 3.1 inh -79.2*, GLP1R cytotox 1.4%, GLP1R ag -10.5% and KCNH2 WT inh 19.4.
CC(CCc1ccccc1)NC(=O)CNC(=S)N(Cc1cccs1)C1CCCC1 (centres undefined) was read as GLP-1R inv ag 5.01µM*, GLS inh 1.0%, KCNH2 3.1 inh -1.7, GLP1R cytotox -2.6%, GLP1R ag 10.5% and KCNH2 WT inh 4.2.
O=C(CON=C1c2ccccc2-c2ccccc21)NC12CC3CC(CC(C3)C1)C2 was read as GLP-1R inv ag 1µM*, GLS inh 0.1%, KCNH2 3.1 inh -27.2, GLP1R cytotox -21.5%, GLP1R ag 2.9% and KCNH2 WT inh -8.8.
For Cc1ccccc1CN1C(=O)c2ccccc2Sc2ccc(C(=O)NC(C)c3ccccc3)cc21 (centres undefined) the results were GLP-1R inv ag -31.3%, GLS inh -2.1% and GLP1R cytotox -10.0%.
CC1(C)CC(N=c2cc(-c3ccccc3)oc3ccc(Cl)cc23)CC(C)(C)N1 was read as GLP-1R inv ag 3.55µM*, GLS inh -2.3%, KCNH2 3.1 inh 2.1, GLP1R cytotox -25.4%, GLP1R ag -3.1% and KCNH2 WT inh -2.1.
COc1ccccc1CNS(=O)(=O)c1cc(C(=O)Nc2cccc(C(F)(F)F)c2)ccc1F was read as GLP-1R inv ag inconclusive, GLS inh -4.5% and GLP1R cytotox inconclusive.
`CCOc1ccccc1C(=O)Nc1cccc(-c2nc3ccccc3s2)c1` gave GLP-1R inv ag 16.6%, GLS inh -15.2% and GLP1R cytotox 4.7%.
`O=C(O)C(=O)Nc1cccc(C2=NN=N[N]2)c1` gave GLS inh -14.4% and GLP1R ag -0.3%.
CCOc1ccc(-c2cc(C(=O)Nc3ccc(C)c(NS(C)(=O)=O)c3)[nH]n2)c(C)c1 was read as GLP-1R inv ag 7.08µM*, GLS inh -1.4%, GLP1R cytotox inconclusive and GLP1R ag -2.6%.
